For five molecules, z-score and composite z-score results are on record in PubChem BioAssay.

A short description of assay [1]: optical density shifts of acrAB sulA E. coli – strain DRC41, OD650, 48 h, E. coli filamentation inducer project, primary screen (AID 1152).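 Note: E. coli MC1000 strain DRC41 lacking acrAB efflux pump and sulA.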 The note with it: higher = more signal, called active from +8 up or from −8 down.
A short description of assay [2]: probe aLefty1 binding on compound microarray – biochemical, small-molecule microarray, 635/667 nm fluorescence, primary screen (AID 1153).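 Note: score merges spot fluorescence with signal-to-noise ratio from the scanned slide images.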 The note with it: higher = more signal.
Assay [3] can be described thus: plasmodial surface anion channel blockers, osmotic lysis – cell-based, P. falciparum Indochina, OD700, 1 h, primary screen (AID 1154). As to conditions: P. falciparum Indochina infected RBC osmotic lysis, higher = more signal, called active from +8 up or from −8 down.
The nature of assay [4]: plasmodial surface anion channel blockers, osmotic lysis – cell-based, P. falciparum Indochina, OD700, 2 h, primary screen (AID 1155).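 Note: lysis reports solute entry through the parasite surface anion channel PSAC.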 The note with it: P. falciparum Indochina infected erythrocytes, higher = more signal, called active from +8 up or from −8 down.
Assay [5] in a line: changes in parasitized red cell lysis, either direction – P. falciparum Indochina, OD700, 3 h, PSAC antagonist project, primary screen (AID 1156). As to conditions: P. falciparum-infected erythrocytes, osmotic lysis, higher = more signal, called active from +8 up or from −8 down.
The nature of assay [6]: plasmodial surface anion channel blockers, osmotic lysis – cell-based, P. falciparum Indochina, OD700, 18 h, primary screen (AID 1157). The note with it: P. falciparum Indochina infected erythrocytes, osmotic lysis OD700, 18 h; higher = more signal, called active from +8 up or from −8 down.
The nature of assay [7]: S6 kinase pathway phospho-S6 level changes – cell-based, A549, cytoblot, luminescence, serum-stimulated, primary screen (AID 1158).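 Note: serum-stimulated A549 lung adenocarcinoma cells; signal is phosphorylated S6 detected by cytoblot immunostaining with HRP secondary.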 As to conditions: 5 h, higher = more signal.
The target in assay [8] is NADPH oxidase 2 (Homo sapiens) (UniProt P04839). Kind of assay: compounds shifting NOX2 Amplex Red fluorescence – cell-based, HEK293-NOX2, PMA-stimulated, NOX inhibitor project, primary screen (AID 1159). Note: test concentration not given here. The note with it: 45 min, higher = more signal, called active from +8 up or from −8 down.
For assay [9], the target named is NADPH oxidase 4 (Homo sapiens) (UniProt Q9NPH5). Kind of assay: compounds shifting NOX4 Amplex Red fluorescence – cell-based, HEK293-NOX4, tetracycline-induced, NOX inhibitor project, primary screen (AID 1160). The note with it: HEK293-NOX4, Amplex Red H2O2 fluorescence, 45 min; higher = more signal, called active from +8 up or from −8 down.
Assay [10] concerns the target NADPH oxidase 5 (Homo sapiens) (UniProt Q96PH1). Kind of assay: compounds shifting NOX5 Amplex Red fluorescence – cell-based, HEK293-NOX5, NOX inhibitor project, primary screen (AID 1161). The note with it: HEK293-NOX5, ionomycin, 45 min, higher = more signal.
Assay [11] in a line: compound effects on lung adenocarcinoma cell viability – A549, calcein-AM fluorescence, 48 h, basal, profiling panel (AID 1162). Note: test concentration not given here. As to conditions: higher = more signal.
Assay [12] in a line: compound effects on differentiated 3T3-L1 adipocyte viability – cell-based, 3T3-L1 adipocytes, calcein-AM fluorescence, 48 h, basal, profiling panel (AID 1163). Note: test concentration not given here. As to conditions: 3T3-L1 adipocytes viability, higher = more signal.
A short description of assay [13]: compound effects on hepatocellular carcinoma cell viability – HepG2, calcein-AM fluorescence, 48 h, basal, profiling panel (AID 1164). Note: test concentration not given here. The note with it: higher = more signal.
The nature of assay [14]: compound effects on multiple myeloma cell viability – MM1S, calcein-AM fluorescence, 48 h, basal, profiling panel (AID 1165). Note: test concentration not given here. As to conditions: higher = more signal.
The nature of assay [15]: calcein-AM signal in unstimulated myeloma cells – cell-based, calcein-AM fluorescence, 48 h, PK04 Diversity Set, profiling panel (AID 1166).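 Note: cells grown under basal conditions without added stimulus; test concentration not given here.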 The note with it: RPMI8226 myeloma viability, higher = more signal.
A short description of assay [16]: JC-1 mitochondrial signal, unstimulated HepG2 cells – cell-based, JC-1 fluorescence, 24 h, 100 nL compound, profiling panel (AID 1167). Note: test concentration not given here. The note with it: HepG2 mitochondrial potential, higher = more signal.
Assay [17] is described as follows: JC-1 mitochondrial signal, unstimulated adipocytes – cell-based, JC-1 fluorescence, 3T3-L1 adipocytes, 24 h, 100 nL compound, profiling panel (AID 1168). Note: test concentration not given here. As to conditions: JC-1 mitochondrial fluorescence, higher = more signal, called active from +8 up or from −8 down.
A short description of assay [18]: JC-1 mitochondrial signal, unstimulated myeloma cells – cell-based, JC-1 fluorescence, RPMI8226, 24 h, 100 nL compound, profiling panel (AID 1169). Note: test concentration not given here. As to conditions: JC-1 mitochondrial potential fluorescence, higher = more signal.
Assay [19] can be described thus: JC-1 mitochondrial signal, unstimulated MM1S myeloma – cell-based, JC-1 fluorescence, 24 h, 100 nL compound, profiling panel (AID 1170). Note: test concentration not given here. As to conditions: MM1S mitochondrial potential, higher = more signal.
Assay [20] in a line: resazurin metabolic signal in A549 cells – cell-based, resazurin fluorescence, 24 h, PK04 Diversity Set, profiling panel (AID 1171). Note: test concentration not given here. As to conditions: A549 viability, higher = more signal, called active from +8 up or from −8 down. In general terms: Alamar Blue is a resazurin reagent that responds to reducing activity.

The source made the active and inactive calls.

Sequence of NADPH oxidase 4 (Homo sapiens) (Q9NPH5 whole entry, looked up): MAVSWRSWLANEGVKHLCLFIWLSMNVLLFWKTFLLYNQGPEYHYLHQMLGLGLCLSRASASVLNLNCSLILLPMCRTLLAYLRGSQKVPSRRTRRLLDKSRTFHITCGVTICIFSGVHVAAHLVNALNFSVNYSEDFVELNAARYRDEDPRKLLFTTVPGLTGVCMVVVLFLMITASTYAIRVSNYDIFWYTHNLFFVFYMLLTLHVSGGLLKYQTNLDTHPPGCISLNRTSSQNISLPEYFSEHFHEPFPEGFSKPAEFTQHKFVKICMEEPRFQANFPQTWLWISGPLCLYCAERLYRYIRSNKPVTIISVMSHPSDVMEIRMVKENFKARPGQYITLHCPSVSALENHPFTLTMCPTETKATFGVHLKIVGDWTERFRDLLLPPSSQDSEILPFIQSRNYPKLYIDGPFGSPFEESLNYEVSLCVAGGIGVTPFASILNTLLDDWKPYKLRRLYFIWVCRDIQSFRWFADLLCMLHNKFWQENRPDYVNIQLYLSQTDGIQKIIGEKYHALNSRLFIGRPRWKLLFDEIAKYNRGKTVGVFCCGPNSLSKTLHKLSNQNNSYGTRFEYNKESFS
Sequence of NADPH oxidase 2 (Homo sapiens) (P04839 whole entry, looked up): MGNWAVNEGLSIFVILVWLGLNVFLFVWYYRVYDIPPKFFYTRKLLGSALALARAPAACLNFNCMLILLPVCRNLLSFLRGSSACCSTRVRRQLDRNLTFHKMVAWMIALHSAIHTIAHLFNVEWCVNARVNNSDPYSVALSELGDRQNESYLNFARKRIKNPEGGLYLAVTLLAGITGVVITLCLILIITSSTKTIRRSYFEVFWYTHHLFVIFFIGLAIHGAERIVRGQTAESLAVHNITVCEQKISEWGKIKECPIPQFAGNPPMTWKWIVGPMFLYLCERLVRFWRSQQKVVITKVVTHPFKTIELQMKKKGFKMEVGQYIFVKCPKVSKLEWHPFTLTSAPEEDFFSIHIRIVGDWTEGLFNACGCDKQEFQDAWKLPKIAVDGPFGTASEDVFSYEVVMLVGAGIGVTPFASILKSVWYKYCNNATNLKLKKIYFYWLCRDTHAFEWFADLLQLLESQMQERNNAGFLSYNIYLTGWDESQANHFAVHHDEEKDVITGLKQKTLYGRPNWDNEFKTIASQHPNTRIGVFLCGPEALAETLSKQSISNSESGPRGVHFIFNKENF
Sequence of NADPH oxidase 5 (Homo sapiens) (Q96PH1 whole entry, looked up): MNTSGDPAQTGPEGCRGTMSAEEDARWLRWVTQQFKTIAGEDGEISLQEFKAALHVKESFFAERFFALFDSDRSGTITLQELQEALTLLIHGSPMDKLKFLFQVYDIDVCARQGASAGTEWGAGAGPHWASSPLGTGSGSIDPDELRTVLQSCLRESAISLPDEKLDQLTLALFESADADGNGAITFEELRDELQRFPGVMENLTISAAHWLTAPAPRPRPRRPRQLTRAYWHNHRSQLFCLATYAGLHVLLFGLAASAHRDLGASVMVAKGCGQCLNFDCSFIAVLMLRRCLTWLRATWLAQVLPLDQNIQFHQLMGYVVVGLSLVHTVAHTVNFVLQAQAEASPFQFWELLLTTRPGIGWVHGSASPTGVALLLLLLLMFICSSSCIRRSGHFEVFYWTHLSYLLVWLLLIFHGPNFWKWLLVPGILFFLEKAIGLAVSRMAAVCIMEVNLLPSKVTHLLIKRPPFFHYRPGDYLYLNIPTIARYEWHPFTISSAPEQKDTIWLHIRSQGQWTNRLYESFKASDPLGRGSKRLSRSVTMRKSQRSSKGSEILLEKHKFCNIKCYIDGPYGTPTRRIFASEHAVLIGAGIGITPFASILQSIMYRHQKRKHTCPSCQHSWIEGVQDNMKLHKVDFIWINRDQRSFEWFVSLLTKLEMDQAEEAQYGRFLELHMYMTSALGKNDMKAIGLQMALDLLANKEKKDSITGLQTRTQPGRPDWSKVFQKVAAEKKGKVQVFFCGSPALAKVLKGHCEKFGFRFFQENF

Turning to `CN(C)CCCCNC(=O)[C@H]1C[C@H]2C(=O)N[C@@H](Cc3ccccc3)C(=O)N2[C@H]1c1cccc(OCCO)c1`, the z-score in assay [1] is 2.11 (inactive); in [3], 2.68 (inactive); in assay [4] it was -0.546 (inactive); in [5] it was -0.282 (inactive); in [6] it was -1.43 (inactive); in assay [7], 0.331. Further, the z-score in [8] was 0.693 (inactive); in assay [9] it was 0.863 (inactive); in [10] it was 1.43; in assay [11], -0.411; in [12], -0.0901; in assay [13], 0.219. Also, the z-score in assay [14] was 0.642; in [15], 0.826; in [16], 0.17; in assay [17], -0.259 (inactive); in [18], 0.264; in assay [19] it was -0.396. In assay [20], the z-score was 1.12 (inactive). In [2], the composite z-score was found to be 0.0751.
On to `CC1(C)OC[C@@]23C=C(Br)[C@@H](C[C@H]12)[C@@]1(CO1)C3=O`, for which the z-score was -0.68 (inactive) in assay [1]; -0.396 (inactive) in [3]; 0.355 (inactive) in assay [4]; 0.0349 (inactive) in [5]; -0.0371 (inactive) in assay [6]; -0.552 in [7]. The z-score is 0.173 (inactive) in assay [8]; 0.63 (inactive) in [9]; -0.278 in assay [10]; 0.0066 in [11]; -0.588 in assay [12]; -0.0344 in assay [13]. Moreover, the z-score is -0.229 in [14]; -0.215 in [15]; -0.973 in [16]; 0.228 (inactive) in assay [17]; 0.855 in assay [18]; -0.151 in assay [19]. Also, the z-score in [20] is -0.843 (inactive). In [2], this molecule gave a composite z-score of 0.0557.
In the case of `COC(=O)c1c(CC[C@@H](CO)NC(=O)N[C@@H](Cc2ccccc2)Cn2cc(-c3cncn3C)nn2)oc(C(C)=O)c1C(=O)OC`, the z-score is 0.922 (inactive) in assay [1]; 1.49 (inactive) in assay [3]; -0.182 (inactive) in assay [4]; 1.29 (inactive) in assay [5]; -0.277 (inactive) in assay [6]; 1.22 in assay [7]. For the same molecule, the z-score is -5.64 (inactive) in assay [8]; -2.01 (inactive) in [9]; -3.3 in [10]; -0.184 in [11]; 1.15 in assay [12]; -0.382 in assay [13]. Moreover, the z-score in [14] is 0.732; in [15] it was -1.81; in assay [16] it was -0.321; in assay [17] it was 0.724 (inactive); in [18], -0.442; in assay [19] it was -0.322. Also, the z-score in assay [20] is -0.208 (inactive). Further, the composite z-score in assay [2] is -0.147.
Consider `C[N+](C)(C)CCCCCCNC(=O)[C@@H]1C[C@@H]2C(=O)N[C@@H](Cc3ccccc3)C(=O)N2[C@@H]1c1ccc(O)cc1`, for which the z-score in assay [1] is 0.38 (inactive); in [3] it was 3.42 (inactive); in [4], 0.0655 (inactive); in assay [5], -0.406 (inactive); in assay [6] it was 0.0311 (inactive); in assay [7], -0.491. The z-score in assay [8] is 0.627 (inactive); in [9], 0.203 (inactive); in assay [10], 0.0921; in [11], -0.428; in [12], -0.482; in [13], 0.223. Besides, the z-score is 0.337 in assay [14]; -0.0064 in assay [15]; -1.12 in assay [16]; -0.055 (inactive) in assay [17]; -0.862 in assay [18]; -0.401 in assay [19]. Also, in assay [20], the z-score was 0.47 (inactive). The molecule also displayed a composite z-score in assay [2] of 0.286.
Take `C=C(COC)/C(=C/C[C@H](OC(=O)c1ccncc1)c1ccc(OCCO)cc1)c1cc(C(=O)OC)ccc1OC`: the z-score is 1.79 (inactive) in [1]; 21.4 (active) in assay [3]; 2.24 (inactive) in assay [4]; 2.31 (inactive) in assay [5]; -1.02 (inactive) in [6]; 0.876 in assay [7]. Further, the z-score was -3.16 (inactive) in assay [8]; -1.49 (inactive) in [9]; -2.53 in [10]; -0.313 in assay [11]; 1.7 in [12]; -0.842 in [13]. Besides, the z-score is -1.18 in assay [14]; -0.443 in [15]; 1.37 in assay [16]; -0.4 (inactive) in assay [17]; 0.368 in [18]; 0.0527 in assay [19]. In [20], the z-score was 1.29 (inactive). In [2], this molecule showed a composite z-score of 0.0999.
